The record followed here is PubChem BioAssay (NCATS).

Each structure is given as a SMILES string. Several values for one entry are separate records, joined by “and”; a condition that tells them apart may be missing. Identical values can stand only once. Inconclusive results are not listed. Values without a mark were called inactive. Activity calls are given as the source filed them. The call rests on the fitted dose curve; in most records, active means well fitted curve in the direction sought with a large enough effect; inconclusive means small, poorly fitted or top-dose-only effect, or another doubt; inactive means no such curve, though single readings can be large; an effect the other way counts as inactive or inconclusive.

The nature of assay [1]: Viability qHTS for spleen associated tyrosine kinase inhibitor (SYKi) naive MV4-11 cells (AID 1963823). Further: nearly all actives have a fitted effect of over 40% in size. Conditions: MV4-11 AML viability, CellTiter-Glo luminescence, 72 h; series mostly up to 45 µM. The method, boiled down:
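Cells: MV4-11, SYK inhibitor naive, 500 per well. Treatment: library compounds, 72 hr, 37 C, 5% CO2. Read-out: CellTiter-Glo luminescence after 10 min RT.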
Background: Quantitative high-throughput screening tests each substance at several concentrations.

Assay [2] in a line: Viability qHTS for spleen associated tyrosine kinase inhibitor (SYKi) drug resistant MV4-11 cells (AID 1963824). Further: nearly all actives have a fitted effect of over 35% in size. Conditions: SYKi-resistant MV4-11 viability, CellTiter-Glo, 72 h; series mostly up to 45 µM. In short, it runs like this: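 SYK-inhibitor-resistant MV4-11 AML cells were seeded at 500 per well onto compound and cultured 72 hours (37 °C, 5% CO2). CellTiter-Glo was then added, and after 10 min at room temperature, luminescence gave viability.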

A short description of assay [3]: Quantitative highthroughput screen to assess conditional lethalithy of NOMO1 cells grown in RPMI1640 with untreated serum (RPMI+s) (AID 1963876). Further: nearly all actives have a fitted effect of over 35% in size.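 On Viability: 100% = DMSO wells and 0% = empty wells without cells.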 Conditions: NOMO1 AML cells in RPMI+serum, CellTiter-Glo viability, 48 h; series mostly up to 45.8 µM. The method, boiled down:
(§1)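 Each medium arm—HPLM with 10% dialyzed FBS, or RPMI1640 with 5 mM glucose and 10% untreated or dialyzed FBS—was screened against an 11-point, 3-fold compound titration for 48 h at 37 °C, with CellTiter-Glo luminescence as endpoint.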
On the technique in general: In ATP-based viability assays light output follows the ATP content of the culture.

Assay [4] in a line: Quantitative highthroughput screen to assess conditional lethalithy of NOMO1 cells grown in RPMI1640 with dialyzed fetal bovine serum (RPMI+ds) (AID 1963877). Further: nearly all actives have a fitted effect of over 30% in size.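 On Viability: 100% = DMSO control wells and 0% = empty wells.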 Conditions: NOMO1 in RPMI+dialyzed FBS viability, ATP luminescence, 48 h; series mostly up to 45.8 µM. In short, it runs like this: as §1
Assay [5] in a line: Quantitative highthroughput screen to assess conditional lethalithy of P12 Ichikawa cells grown in Human Plasma-Like Medium with dialyzed fetal bovine serum (HPLM+ds) (AID 1963879). Further: nearly all actives have a fitted effect of over 35% in size. Conditions: ATP luminescence, 48 h; Potency: viability; series mostly up to 45.8 µM. In short, it runs like this:
as §1

Assay [6] is described as follows: Cellular viability qHTS for adrenocortical cancer (ACC) cell line SW-13 (AID 1963989). Further: nearly all actives have a fitted effect of over 65% in size.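 On activity (max response): cells grown in serum-free medium with ITS supplement; on the % scale 0 is the no-effect control and ±100 the full control effect.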 Conditions: SW-13 ACC cells viability, CellTiter-Glo, 48 h; activity (max response): stronger effect = lower value. The method, boiled down: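 48 h treatment, SW-13 in ITS/DMEM serum-free; doses up to 46 uM; readout CellTiter-Glo luminescence; curve fit four-parameter logistic.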
A short description of assay [7]: Cellular viability qHTS for adrenocortical cancer (ACC) cell line NCI-H295R (AID 1963990). Further: nearly all actives have a fitted effect of over 60% in size. Conditions: CellTiter-Glo ATP luminescence, 48 h; series mostly up to 46.1 µM. The method, boiled down:
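Compound titrations (up to 46 uM final) are applied to NCI-H295R cultures for 48 h at 37C. Viable cell number is estimated by CellTiter-Glo signal, normalised to DMSO and doxorubicin controls.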

Assay [8] in a line: Quantitative highthroughput screen to assess conditional lethalithy of P12 Ichikawa cells grown in RPMI1640 with untreated serum (RPMI+s) (AID 1963881). Further: nearly all actives have a fitted effect of over 35% in size.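 On Viability: 100% = DMSO wells and 0% = empty wells without cells.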 As to conditions: ATP luminescence, 48 h; Potency: viability; series mostly up to 45.8 µM. In short, it runs like this: as §1
Assay [9] in a line: Quantitative highthroughput screen to assess conditional lethalithy of SEM cells grown in RPMI1640 with unreated serum (RPMI+s) (AID 1963883). Further: nearly all actives have a fitted effect of over 35% in size.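 On Viability: 100% = DMSO wells and 0% = empty wells without cells.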 As to conditions: SEM B-ALL cells, CellTiter-Glo viability, 48 h; series mostly up to 45.8 µM. In short, it runs like this: as §1
A short description of assay [10]: Quantitative highthroughput screen to assess conditional lethalithy of SEM cells grown in Human Plasma-Like Medium with dialyzed fetal bovine serum (HPLM+ds) (AID 1963882). Further: nearly all actives have a fitted effect of over 35% in size. As to conditions: SEM B-ALL cells in HPLM+ds, CellTiter-Glo viability, 48 h; series mostly up to 45.8 µM. In short, it runs like this: as §1
Assay [11] can be described thus: Quantitative highthroughput screen to assess conditional lethalithy of P12 Ichikawa cells grown in RPMI1640 with dialyzed fetal bovine serum (RPMI+ds) (AID 1963880). Further: nearly all actives have a fitted effect of over 35% in size.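 On Viability: 100% = DMSO wells and 0% = empty wells on each plate.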 Conditions: ATP luminescence, 48 h; Potency: P12-Ichikawa viability; series mostly up to 45.8 µM. The method, boiled down:
as §1

The nature of assay [12]: Quantitative highthroughput screen to assess conditional lethalithy of SEM cells grown in RPMI1640 with dialyzed fetal bovine serum (RPMI+ds) (AID 1963884). Further: nearly all actives have a fitted effect of over 35% in size.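 On Viability: 100% = DMSO control wells and 0% = empty wells without cells.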 As to conditions: SEM B-ALL cells, RPMI+dialyzed FBS, CellTiter-Glo viability, 48 h; series mostly up to 45.8 µM. In short, it runs like this: as §1
A short description of assay [13]: Quantitative highthroughput screen to assess conditional lethalithy of NOMO1 cells grown in Human Plasma-Like Medium with dialyzed fetal bovine serum (HPLM+ds) (AID 1963878). Further: nearly all actives have a fitted effect of over 35% in size.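 On Viability: 100% = DMSO wells and 0% = empty wells on each plate.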 As to conditions: NOMO1 AML cells in HPLM+ds, CellTiter-Glo viability, 48 h; series mostly up to 45.8 µM. In short, it runs like this:
as §1
Potency means the concentration at half of the fitted maximal effect.

Regarding `COc1ccc(OC)c(-c2nnc3ccc(-c4ccc(OC)c(O[C@@H]5CCOC5)c4)nn23)c1`, the Potency in assay [1] was 2.63 µM (active); in [2], 2.95 µM (active); in assay [6], 5010 nM (active); in [7] it was 501 nM (active). In addition, the Potency result in assay [3], in assay [4] and in [5] was “inactive” in each case.
For the compound `Cn1c(=O)c(-c2c(Cl)cccc2Cl)cc2cnc(Nc3cccc(C(=O)O)c3)nc21`, the Potency in assay [1] was 0.662 µM (active); in assay [2], 0.259 µM (active); in assay [9], 14800 nM (active). The Potency entry in assay [3], in assay [4], in assay [8] and in assay [7] was “inactive” each time. In addition, the activity (max response) in assay [6] is -0.886%.
Consider `CC[C@@H]1C(=O)N(C)c2cnc(Nc3ccc(C(=O)NC4CCC(N5CCN(CC6CC6)CC5)CC4)cc3OC)nc2N1C(C)C` (stereo partly specified), for which the Potency in [1] is 0.0206 µM (active); in assay [2], 23.1 nM (active) and 9.2 nM (active) and 16.6 nM (active); in assay [3], 93.5 nM (active); in [4], 74.3 nM (active); in assay [5] it was 33.2 nM (active); in assay [8] it was 74.3 nM (active). In addition, the Potency in [10] was 29.6 nM (active); in [6], 50.1 nM (active); in assay [7] it was 1410 nM (active).
As for `Cc1ccccc1C(=O)c1ccc(Nc2ccc(Br)cc2N)cc1Cl`, the Potency in [1] was 11.8 µM (active) and 13 µM (active); in assay [2] it was 16.6 µM (active) and 18.4 µM (active); in [4], 20900 nM (active); in assay [6], 31600 nM (active); in [7], 31600 nM (active). The Potency entry in assay [3] was “inactive”.
As to `COC(=O)N[C@H](C(=O)N[C@@H](Cc1ccccc1)[C@@H](O)CN(Cc1ccc(-c2ccccn2)cc1)NC(=O)[C@@H](NC(=O)OC)C(C)(C)C)C(C)(C)C`, the Potency result in assay [1], in assay [2], in assay [3], in assay [4], in assay [11] and in assay [8] was “inactive” in each case. The Potency entry in assay [10], in [9], in [12] and in assay [7] was “inactive” in each case. In addition, the activity (max response) in assay [6] is -5.43%.
For the compound `N#CC[C@H](C1CCCC1)n1cc(-c2ncnc3[nH]ccc23)cn1`, the Potency in assay [1] was 8.2 µM (active); in assay [2], 20.6 µM (active); in [3] it was 14800 nM (active); in assay [13] it was 7430 nM (active).
Consider `Cc1ccc(-c2ncn(-c3ccc(Nc4nccc(-c5cccc(N6CCOCC6)c5)n4)cc3)n2)cn1`, for which the Potency was 2.35 µM (active) in assay [1]; 2.35 µM (active) in assay [2]; 372 nM (active) in assay [3]; 296 nM (active) in assay [13]; 296 nM (active) in assay [5]; 372 nM (active) in [11]. Further, the Potency was 296 nM (active) in assay [8], 235 nM (active) in [10], 118 nM (active) in assay [9] and 148 nM (active) in assay [12]. The activity (max response) in [6] is 11.5%.
With `COc1ccc2c(Oc3ccc(NC(=O)c4c(C)n(CC(C)(C)O)n(-c5ccccc5)c4=O)nc3)ccnc2c1`, the Potency was 0.166 µM (active) in [1] and 0.332 µM (active) in assay [2]. Besides, the Potency result in [3], in assay [4], in assay [5] and in assay [7] was “inactive” each time.
As to `Cc1ccc(F)c(NC(=O)Nc2ccc(-c3cccc4[nH]nc(N)c34)cc2)c1`, the Potency in assay [1] was 0.0166 µM (active); in assay [2], 0.0231 µM (active); in assay [9], 10500 nM (active); in assay [12], 5900 nM (active); in assay [6], 22400 nM (active); in assay [7], 15800 nM (active). For the same compound, the Potency entry in [3], in [4], in [11] and in assay [8] was “inactive” throughout.
As to `Cc1cnc(-c2cnc(NCCNc3ccc(C#N)cn3)nc2-c2ccc(Cl)cc2Cl)[nH]1`, the Potency in [1] is 14.6 µM (active); in assay [2], 13 µM (active). The Potency result in assay [3], in assay [4] and in [7] was “inactive” each time.
For the compound `Cc1cnc(Nc2ccc(N3CCN(C)CC3)cc2)nc1Nc1cccc(S(=O)(=O)NC(C)(C)C)c1`, the Potency in assay [1] is 0.103 µM (active); in [2], 0.206 µM (active); in [3], 13200 nM (active); in assay [13], 14800 nM (active); in [5], 11800 nM (active); in assay [11], 16600 nM (active). For the same compound, the Potency in [8] was 7430 nM (active); in assay [10] it was 1050 nM (active); in [9], 935 nM (active); in assay [12], 1320 nM (active); in assay [6], 12600 nM (active); in assay [7], 10000 nM (active).
Regarding `CCN1CCN(CC(=O)Nc2ccc(-c3cccc4c(=O)cc(N5CCOCC5)oc34)c3sc4ccccc4c23)CC1`, the Potency in [1] is 422 nM (active) and 407 nM (active); in assay [2] it was 422 nM (active) and 723 nM (active); in [3] it was 4180 nM (active); in assay [4], 3720 nM (active); in assay [9], 1050 nM (active); in assay [12], 1320 nM (active). Also, in [7], the Potency was 7150 nM (active). In assay [5], the Potency entry was “inactive”.
In the case of `O=C(O)CCCc1c[nH]c2ccccc12`, the Potency result in assay [1], in assay [2], in [3], in [13], in assay [5] and in [11] was “inactive” throughout. Besides, the Potency result in assay [8], in [10], in assay [9], in assay [12] and in [7] was “inactive” throughout.
For the compound `C[C@@H]1COC(Nc2ccc3ncnc(Nc4ccc(OCc5nccs5)c(Cl)c4)c3c2)=N1`, the Potency in [1] is 4.11 µM (active); in assay [2], 2.91 µM (active); in assay [11], 18700 nM (active); in assay [6], 15800 nM (active); in [7], 28200 nM (active). In addition, the Potency result in assay [3] and in [4] was “inactive” throughout.
Take `COc1cc2nccc(Oc3ccc(NC(=O)Nc4ccc(F)cc4F)c(F)c3)c2cc1OC`: the Potency in assay [1] was 0.0231 µM (active); in [2], 0.0517 µM (active); in assay [5] it was 23500 nM (active); in assay [10], 10.5 nM (active); in assay [9], 209 nM (active). The Potency entry in [3] and in [13] was “inactive” each time. For the same compound, the activity (max response) in [6] is -11.6%.
Turning to `CN(C)CCC=C1c2ccccc2C=Cc2ccccc21`, the Potency in [1] is 18.6 µM (active); in [2] it was 14.8 µM (active); in assay [3] it was 20900 nM (active); in assay [13] it was 18700 nM (active). The Potency result in [5], in [11], in assay [9] and in assay [12] was “inactive” in each case.
